Compound activity deposited in PubChem by University of Pittsburgh Molecular Library Screening Center.
HIV RNase H inh: blocks HIV-1 RNase H cleavage of RNA/DNA duplex; 65,000 compounds, 1.9% hits; RT-RNase H RNA/DNA duplex cleavage, fluorescence; AID 565; inhibition, % at 10 µM; P04585; in the data active = inhibition above about 50%
* = called active by the depositor. The sample as a whole holds a higher share of hits than the screen did.

SMILES	HIV RNase H inh
CC(C)CCn1c(CN2CCN(c3cccc(Cl)c3)CC2)nc2c1c(=O)n(C)c(=O)n2C	-28.6
CCCc1[nH]nc2c1C(CCc1ccccc1)C(C#N)=C(N)O2 (configuration not stated)	-5.6
Cc1cc(C)nc(SCCn2c(N3CCCCC3)nc3c2c(=O)n(C)c(=O)n3C)n1	28.5
CCSc1nc2c(c(=O)[nH]c(=O)n2C)n1C	-6.4
CCSc1nnc(NC(=O)c2cnccn2)s1	3.5
COc1ccc(C2CC(=O)N3CN(c4ccccc4F)CSC3=C2C#N)cc1OC (configuration not stated)	59.1*
CCN1C(=O)CC(C(=O)O)SC1=Nc1ccc(OC)cc1 (configuration not stated)	-10.0
O=C(Cn1nc(C(F)(F)F)c2c1CCC2)N1CCN(c2ccccc2)CC1	-15.2
c1ccc(Cc2nnc3sc(C4COc5ccccc5O4)nn23)cc1 (configuration not stated)	70.5*
Cc1c(NC(=O)COC(=O)Cc2ccc(Cl)cc2)c(=O)n(-c2ccccc2)n1C	1.5
CCOC(=O)c1c(C)oc2c1c(C(c1cccnc1)N1CCN(C)CC1)c(O)c1ccccc12 (configuration not stated)	60.0*
O=C1C(Cl)=C(N2CCCCCC2)C(=O)N1c1ccccc1	56.8*
CCC(C)(C)n1nnnc1C(c1ccc(N(C)C)cc1)N1CCN(C2CCCCC2)CC1 (configuration not stated)	6.8
CC(=O)NC1Sc2ccccc2N=C1c1ccccc1 (configuration not stated)	3.3
CCCC(=O)Nc1ccc(-c2nc3cc(C)ccc3o2)cc1	18.5
O=C(Nc1nnc(C2CC2)s1)C1Cc2ccccc2CN1S(=O)(=O)c1cccs1 (configuration not stated)	58.9*
COc1ccc(-n2c(C)cc(C(=O)CSc3nn4c(=O)c(C(C)(C)C)nnc4s3)c2C)cc1	50.2*
CCOC(=O)N1CCN(S(=O)(=O)N(C)C)CC1	-3.3
Cc1cc(S(=O)(=O)N2CCC(NC(=O)C34CC5CC(CC(C5)C3)C4)CC2)ccc1-n1cnnn1	5.1
CCC(c1nnnn1Cc1ccccc1)N(Cc1ccco1)Cc1cc2cc(OC)ccc2[nH]c1=O (configuration not stated)	-9.6
COc1ccccc1-c1cn(S(=O)(=O)c2ccc(F)cc2)nc1N	-2.7
Cc1nnc(NC(=O)c2ccc(-c3cccc(C(F)(F)F)c3)o2)s1	57.0*
CCOc1ccc(C2C(C#N)=C(N)N3C(=C2C#N)Sc2ccccc23)cc1 (configuration not stated)	72.2*
O=C(O)c1cccc(N2CCCC2)c1	3.3
CCCSc1nnc2nc(C)cc(C)n12	-10.8
SMILES	HIV RNase H inh
CCc1ccccc1N1C(=O)C2CC(C)=C(C)CC2C1=O (configuration not stated)	-2.0
CCOC(=O)c1ccc(CNC(=O)c2cc(C(C)(C)C)oc2C)o1	-4.3
CN1CCC(N(C)CC(=O)Nc2cccc(Oc3ccccc3)c2)CC1	-6.1
Cc1ccc(-c2n[nH]c(=S)n2C)cc1	-8.9
Cc1ccc2cccc(Oc3cnccn3)c2n1	-0.4
O=C(NCCCN1CCOCC1)c1cc2cc(Cl)cc(Cl)c2oc1=O	2.9
O=C(c1ccc2c(=O)n(Cc3ccc4c(c3)OCO4)c(=S)[nH]c2c1)N1CCCCC1	60.6*
COc1ccc(-c2cc(C(=O)N3CCN(C(c4ccccc4)c4ccccc4)CC3)no2)cc1	-3.8
CC12CCC(C(=O)N3CCc4ccccc43)(CC1=O)C2(C)C (configuration not stated)	-12.5
Cc1ccc2[nH]c(=O)c(CN(CCc3ccccc3)C(c3nnnn3Cc3ccco3)C(C)C)cc2c1 (configuration not stated)	20.1
CCCC(c1nnnn1Cc1ccco1)N1CCC(C(N)=O)CC1 (configuration not stated)	4.2
Cc1cccc(-c2nnc(SCc3cc(=O)[nH]c4ccccc34)n2C)c1	9.4
Cc1nc(SCC(=O)CC(=O)OC(C)C)c(C#N)c(C)c1C	-34.6
COc1ccc(NCc2cc3ccccc3[nH]c2=O)cc1	-5.9
Cc1c(C(=O)NCc2cccnc2)oc2ccc(S(=O)(=O)N3CCCCCC3)cc12	-13.3
CC(=O)c1ccc(C(=O)Nc2nnc(-c3ccc(Cl)cc3)o2)cc1	14.0
COCCCNC(=O)c1ccccc1NS(=O)(=O)c1ccc(C)cc1	-6.7
O=C(CCN1CCCCC1)NCC1OCCc2ccccc21 (configuration not stated)	0.8
COc1ccc(-n2ncc3c(NCCCn4ccnc4)ncnc32)cc1	8.8
COc1cc(C)c(C(N)=O)c(OC)n1	-15.7
CCC(c1nnnn1Cc1ccco1)N(CCc1ccccc1)Cc1cc2cc(C)ccc2[nH]c1=O (configuration not stated)	61.3*
O=C1C(Cl)=C(N2CCOCC2)C(=O)N1c1cccc(Cl)c1	93.0*
Nn1c(SCC(=O)Nc2ccc3c(c2)OCO3)nnc1-c1ccncc1	11.4
COc1ccc2ccccc2c1C1CC(=O)N2CN(Cc3ccco3)CSC2=C1C#N (configuration not stated)	6.4
C=C(C)c1cccc(C(C)(C)NC(=O)N2CCN(CC(N)=O)CC2)c1	-11.4
SMILES	HIV RNase H inh
CCOC(=O)c1sc(=S)n(CC)c1N	-9.6
COCCN1Cc2cccc(C(=O)Nc3ccc(C)c(C)c3)c2C1=O	-6.5
O=C(Nc1ccccn1)C1CCN(S(=O)(=O)c2cccs2)CC1	-6.0
Cc1ccc(C2N(c3cccc(Cl)c3)C(=O)C3CCCN32)o1 (configuration not stated)	-18.6
CC(C)(C)n1nnnc1C(c1cc2cc3c(cc2[nH]c1=O)OCCO3)N1CCSCC1 (configuration not stated)	4.2
O=C(Nc1ccc(N2CCCCC2)c(Cl)c1)c1ncn[nH]1	2.2
CCOc1ccc(-n2c(SCC(N)=O)nc3c(c2=O)SCC3)cc1	9.7
COc1ccc(N(CC(=O)O)S(=O)(=O)c2cccnc2)cc1	-16.4
COc1cc(C2C(C#N)=C(N)Oc3cc(C)n(Cc4ccccn4)c(=O)c32)cc2c1OCO2 (configuration not stated)	3.7
Cn1c(=O)oc2cc(S(=O)(=O)NCCC(=O)N3CCc4ccccc43)ccc21	-8.8
COC(=O)c1cc(Br)c(=O)n(Cc2ccc3c(c2)OCO3)c1	-5.2
N#CC1=C2SCN(Cc3ccccc3)CN2C(=O)CC1c1cccs1 (configuration not stated)	64.8*
CCOc1ccc(N2C(=O)CC(N)C2=O)cc1 (configuration not stated)	-51.7
N#CC1=C2SCN(Cc3ccco3)CN2C(=O)CC1c1ccc(Cl)cc1 (configuration not stated)	54.5*
COc1ccccc1C1CC(=O)NC(SCC(=O)Nc2ccccc2)=C1C#N (configuration not stated)	-61.3
Cn1c(=O)c2c(nc(CN3CCOCC3)n2CCCO)n(C)c1=O	-11.7
CCOC(=O)c1ccc(-n2c(N)c(C(=O)NCc3ccco3)sc2=S)cc1	71.9*
CC(=O)OCCNC(=O)Cn1cnc2c1c(=O)n(C)c(=O)n2C	14.4
COc1cc(-c2nnc(COc3ccc4ccccc4c3)o2)cc(OC)c1OC	-52.7
